Source: the supplement of paper PMC13380429

Each molecule was assayed on Vero E6 infected with SARS-CoV-2 (assay: morphology score (similarity to uninfected cells); higher = more like uninfected cells). Details: 24 h.

Compound	morphology score
CC(=O)Nc1ccc(S(=O)(=O)Nc2ccc([N+](=O)[O-])cc2)cc1 [sulfanitran] (10 µM)	-0.126
O=C(c1cn(Cc2cncn2Cc2ccc(Br)cc2)cc1-c1cccc2ccccc12)N1CCOCC1 (0.833333 µM)	0.342
CC(C)Cc1ccc(C(C)C(=O)NO)cc1 (stereo unspecified) [ibuproxam] (10 µM)	0.234
O=C1C(=C(O)/C=C/c2ccc(O)cc2)C(=O)[C@@](O)([C@@H]2O[C@H](CO)[C@@H](O)[C@H](O)[C@H]2O)C(=O)[C@H]1[C@@H]1O[C@H](CO)[C@@H](O)[C@H](O)[C@H]1O (10 µM)	0.0573
CC/C=C(\C(=O)N[C@@H]1C(=O)N2C(C(=O)OCOC(=O)C(C)(C)C)=C(COC(N)=O)CS[C@H]12)c1csc(N)n1 [cefcapene-pivoxil] (10 µM)	-0.175
CCCCNc1c(C(=O)OCC)c(C)nc2c1cnn2CC [tracazolate] (10 µM)	0.174
CCNC(=O)NS(=O)(=O)c1sc(CC(C)C)cc1-c1ccc(Cn2c(-c3ccccc3)nc(OC)c2C=O)cc1 (10 µM)	0.159
CC(C)c1ccc(C(=O)N=C(N)N)cc1S(C)(=O)=O [cariporide] (10 µM)	0.169
Oc1ccc(Cl)cc1 [parachlorophenol] (10 µM)	0.063
Cc1c(C)c2c(c(C)c1O)CC[C@@](C)(CCC[C@H](C)CCC[C@H](C)CCCC(C)C)O2 [vitamin-E] (10 µM)	-0.299
O=c1cc(-c2ccc(O)c(O)c2)oc2cc(O)cc(O)c12 [luteolin] (10 µM)	0.167
